# The supplement of paper PMC6555819
# Tests used:
# Experiment in all cases: PBM binding z-score (relative to random genomic background probes); higher = stronger binding; sequences stand for … in GC…GCGATTGACAGCGTAGAATGAAGG
# [1] = system: FXR:RXRa (NR concentration 270 nM, RXRa partner concentration 90 nM)
# How it was run: (§1)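 Binding z-scores take random background probes as their reference. They come from custom Agilent 4×180K protein-binding microarrays incubated 1 h with ligand-free nuclear receptor dimers, with antibodies against each partner (one per run) detecting binding. Scanned fluorescence was regression-normalized.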
# [2] = system: LXRa:RXRa (NR concentration 270 nM, RXRa partner concentration 90 nM)
# How it was run: as §1
# [3] = system: LXRa homodimer (NR concentration 270 nM)
# How it was run: as §1
# [4] = system: LXRb:RXRa (NR concentration 270 nM, RXRa partner concentration 90 nM)
# How it was run: as §1
# [5] = system: LXRb homodimer (NR concentration 270 nM)
# How it was run: as §1
# [6] = system: PPARa:RXRa (NR concentration 270 nM, RXRa partner concentration 90 nM)
# How it was run: as §1
# [7] = system: PPARg:RXRa (NR concentration 180 nM, RXRa partner concentration 90 nM)
# How it was run: as §1
# [8] = system: PPARg:RXRa 270nM:90nM, anti-RXR (NR concentration 270 nM, RXRa partner concentration 90 nM)
# How it was run: as §1
# [9] = system: PPARg:RXRa 30nM:10nM, anti-RXR (NR concentration 30 nM, RXRa partner concentration 10 nM)
# How it was run: as §1
# [10] = system: PPARg:RXRa 90nM:30nM, anti-RXR (NR concentration 90 nM, RXRa partner concentration 30 nM)
# How it was run: as §1
# [11] = system: PPARg:RXRa DBDmut IVT, anti-RXR (DBD mutation: RXRa K156A/R161A, NR concentration 270 nM, RXRa partner concentration 90 nM)
# How it was run: as §1
# [12] = system: PPARg:RXRa IVT, anti-PPARg (NR concentration 270 nM, RXRa partner concentration 90 nM)
# How it was run: as §1
# [13] = system: PPARg DBDmut:RXRa IVT, anti-PPARg (DBD mutation: PPARg1 K132A/R137A, NR concentration 270 nM, RXRa partner concentration 90 nM)
# How it was run: as §1
# [14] = system: PPARg DBDmut IVT, anti-PPARg (DBD mutation: PPARg1 K132A/R137A, NR concentration 270 nM)
# How it was run: as §1
# [15] = system: PPARg homodimer (NR concentration 180 nM)
# How it was run: as §1
# [16] = system: PXR:RXRa (NR concentration 270 nM, RXRa partner concentration 90 nM)
# How it was run: as §1
# [17] = system: PXR homodimer (NR concentration 270 nM)
# How it was run: as §1
# [18] = system: RARa:RXR (NR concentration 270 nM, RXRa partner concentration 90 nM)
# How it was run: as §1
# [19] = system: RARa homodimer (NR concentration 270 nM)
# How it was run: as §1
# [20] = system: RARb:RXRa (NR concentration 270 nM, RXRa partner concentration 90 nM)
# How it was run: as §1
Sequence,PBM binding z-score [1],PBM binding z-score [2],PBM binding z-score [3],PBM binding z-score [4],PBM binding z-score [5],PBM binding z-score [6],PBM binding z-score [7],PBM binding z-score [8],PBM binding z-score [9],PBM binding z-score [10],PBM binding z-score [11],PBM binding z-score [12],PBM binding z-score [13],PBM binding z-score [14],PBM binding z-score [15],PBM binding z-score [16],PBM binding z-score [17],PBM binding z-score [18],PBM binding z-score [19],PBM binding z-score [20]
CAAATTAGGTCAAAGGTCAAAGTCGAGCCAACCA,8.64,7.33,6.11,7.29,3.55,7.52,14,11.2,13.6,13.7,8.74,8.96,4.97,4,6.21,7.1,2.26,8.95,3.73,5.94
CGAAATAGGTCAAGGACAGTGAATCTCCGCACGC,5.6,4.09,0.715,3,0.676,5.27,7.22,6.58,4.2,6.39,7.8,7.31,2.5,0.573,3.31,2.69,0.113,3.82,1.59,4.51
CGAACTAGGTCAGAAGAGGACAGTGAAGGATGAT,1.71,1.24,-0.161,0.331,-0.576,3.14,5.79,4.62,2.29,4.02,7.13,7.32,3.38,1.51,1.15,2.5,-0.0219,2.42,0.202,3.05
TCTGCTAGGTCAACGAAGGTCAGCTAATCTGCTA,4.67,5.5,2.58,3.81,0.162,4.32,3.83,4.05,2.3,3.7,4.15,4.53,0.834,0.313,3.51,5.64,0.241,4.51,0.797,4.95
TTTAGCAGGCCAGAGGGTCACTCAAGAGGTACGG,0.67,0.761,-0.56,1.09,-0.78,2.32,2.08,2.99,1.1,2.42,-0.256,1.03,-0.784,-1.27,0.57,1.55,-0.341,2.18,-0.62,2.05
TCTTTTAGATCAGCAGGTTAAGAAAGCTGGCCAA,0.304,0.549,-0.247,0.44,0.139,0.889,-0.5,1.65,3.33,2.36,1.92,0.4,0.922,0.837,0.344,0.321,0.072,0.753,0.437,0.563
CCTCGGCGGACAACAGGAGGTCAGAGCTGCCAGA,0.527,1.43,1.67,1.06,-1.27,1.68,-0.102,0.0174,-0.988,-0.415,-0.701,-0.463,-0.701,-1.7,0.632,1.32,0.232,1.76,0.119,1.96
TCATATAGGTAAATCCTAGGTGAAAGTCCGATCT,0.916,0.69,-0.094,0.537,-0.0667,1.47,0.85,2.16,3.66,2.72,3.48,2.8,0.825,0.675,-0.358,0.68,0.175,1.11,0.51,0.592
CTCGAAAGGTCGTTTGAGGTGAGTATACGGATAA,6.16,4.77,0.74,3.96,1.09,4.99,2.46,3.47,1.38,2.14,0.353,1.91,1.09,0.474,1.54,5.25,0.584,4.16,-0.088,3.89
GATACAGGGTCAGCTAGTGGCCAGAGTATGGAAA,4.54,2.31,-0.558,2.21,-0.762,4.49,3.55,3.25,0.61,1.77,1.03,2.29,-0.052,-0.0645,1.79,1.89,0.153,3.05,-0.0625,3.69
TCATATAAGTAAATGCTAGGTGAAAGTCCGATCT,1.12,1.03,0.543,0.645,0.419,1.3,0.711,2.49,4.34,3.6,3.04,0.569,0.642,0.691,1.1,0.626,0.422,0.789,1.78,0.428
GCTTGTATATCAAGGTTAAGAAAGACTAAGCTAA,0.268,1.1,-0.0678,0.659,-0.396,1.19,0.639,0.798,0.189,0.527,0.247,0.653,0.195,0.533,-0.0686,0.625,-0.223,0.967,0.663,1.03
TCTGCTAGGTCAACGATAGTCAGCTAATCTGCTA,3.23,2.35,-0.23,1.4,-0.0504,3.14,2.53,3.15,1.95,2.82,4.19,4.2,0.616,0.703,0.481,1.31,-0.482,1.98,-0.872,3.99
